High-throughput results: PubChem BioAssay, National Center for Advancing Translational Sciences (NCATS)
Shiga inhibitor = Shiga toxin inhibition | Vero cells, Shiga toxin protein synthesis inhibition reporter | inhibition, % at 38.7 µM | actives 9.2% (n = 290,000) | AID 2315; in the data active means inhibition mostly above about 28%, no sharp cut-off; inactive means mostly below about 43%; further: 0% is about no effect
AmpC detergent = inhibitors of E. coli AmpC beta-lactamase with detergent; P00811; AmpC hydrolysis of nitrocefin, absorbance 480 nm, 0.01% Triton; Potency, µM (titrated, usually from 114 µM), for inactives: top-dose activity change, negative = inhibition, usual class: inhibitors; actives 0.041% (n = 370,000); AID 485294;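 further: potency means the concentration at half of the fitted maximal effect; 0% = no-compound wells and -100% = no-enzyme wells; nearly all actives have a fitted effect of over 25% in size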
Target sequence (P00811 whole entry, looked up): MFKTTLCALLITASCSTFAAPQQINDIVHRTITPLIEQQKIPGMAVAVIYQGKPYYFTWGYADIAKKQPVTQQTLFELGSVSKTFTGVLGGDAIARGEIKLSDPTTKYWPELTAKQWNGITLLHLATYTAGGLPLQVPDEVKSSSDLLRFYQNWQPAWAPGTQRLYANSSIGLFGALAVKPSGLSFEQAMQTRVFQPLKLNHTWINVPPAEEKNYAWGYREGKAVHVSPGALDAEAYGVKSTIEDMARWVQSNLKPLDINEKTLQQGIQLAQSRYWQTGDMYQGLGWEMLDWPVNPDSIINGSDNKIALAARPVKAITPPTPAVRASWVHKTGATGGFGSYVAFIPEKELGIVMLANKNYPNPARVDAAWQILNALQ
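20 mM phosphate pH 7.0 + 0.01% (detergent screen) or 0.0001% Triton X-100; 5.3 nM AmpC reagent; cpd preinc 15 min RT; nitrocefin (800 uM stock) to start; A480 q20 s × 4 min; Activity was normalised to no-enzyme and no-compound control wells.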
AmpC inh no detg = inhibitors of E. coli AmpC beta-lactamase without detergent. actives 0.52% (n = 330,000). Potency, µM (top dose mostly 57.1 µM), for the others: at the highest dose activity change, negative = inhibition, hits mostly inhibitors. P00811. AmpC nitrocefin hydrolysis, absorbance 480 nm, 0.0001% Triton;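 further: potency means the concentration at half of the fitted maximal effect; plate controls were no compound for no effect and no enzyme for full effect; nearly all actives have a fitted effect of over 20% in size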
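AmpC (5.3 nM in the dispensed reagent) in 20 mM phosphate pH 7.0 with 0.01% (detergent screen) or 0.0001% Triton X-100 was preincubated with compounds for 15 min at room temperature. Nitrocefin was then added from an 800 uM solution, and hydrolysis was followed at 480 nm.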
NS1 inh = influenza NS1 inhibition | Potency, µM (titrated, usually from 46.1 µM), for the others: at the top dose activity, positive = more growth | actives 0.4% (n = 270,000) | AID 2326; calls by dose curve; further: potency means the concentration at half of the fitted maximal effect; actives are rising curves; nearly all actives have a fitted effect of over 50% in size
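S. cerevisiae expressing influenza A NS1, grown in glucose, washed, then diluted 1:100 into pH 6.0 -URA galactose medium with 23 nl compound. Growth recovery read as OD600; NS1-free strain serves as control.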
CHX counter = affects cycloheximide protein synthesis inhibition readout, counter-screen; cell reporter, cycloheximide protein synthesis inhibition counterscreen; max response, %; actives 12% (n = 300,000); AID 2314; in the data active means max response mostly above about 13%, no sharp cut-off; inactive means mostly below about 14%; further: read at 38.3 µM for the half of the compounds with a filed dose; 0% is about no effect
An asterisk follows results filed as active; ? = inconclusive; nt = no result shown. The sample as a whole holds a higher share of hits than the screen did. Unless noted, the call rests on the fitted dose curve; in most records, active means well fitted curve in the direction sought with a large enough effect; inconclusive means small, poorly fitted or top-dose-only effect, or another doubt; inactive means no such curve, though single readings can be large; an effect the other way counts as inactive or inconclusive.

SMILES	Shiga inhibitor	AmpC detergent	AmpC inh no detg	NS1 inh	CHX counter
Nc1nc(N)c2sc3nc4c(cc3c2n1)CCC4	52	0%	-19%	-5%	25*
CCCC12CN3CC(C)(CN(C1)C3c1cn(C)c3ccccc13)C2=O (stereo not given)	nt	-4%	nt	nt	nt
Cc1nonc1C1CCCN1C(=O)c1cc(COc2ccc(F)cc2Cl)on1 (stereo not given)	41	2%	86%	2%	29*
Cn1nc(-c2ccccc2)c(-c2nc(-c3cccc(Cl)c3)no2)c1Cl	-4	-1%	-5%	4%	-5
O=C(N/N=C/c1ccc[nH]1)c1ccc([N+](=O)[O-])cc1	17	-5%	-18%	3%	20*
O=C(CSc1nc2ccccc2c2nc(-c3ccccc3)nn12)Nc1ccc(F)cc1	nt	7%	nt	nt	nt
O=C(COc1ccccc1)Nc1cccc(-c2nc3cc4ccccc4cc3[nH]2)c1	79*	1%	-25%	-92%	70*
CCOc1ccc(-c2nc(-c3ccccc3C)no2)cc1	96*	?	-22%	-6%	68*
COC(=O)c1cc(Cl)c(NC(=O)c2ccc(C(C)(C)C)cc2)cc1OC	44*	4%	110%	12%	26*
CC(C)c1cc(C(=O)NCc2ccccc2)no1	nt	14%	nt	nt	nt
CC1=C(C(=O)Nc2ccccn2)C(c2ccc(Cl)cc2)NC(=S)N1 (stereo not given)	72*	-14%	-36%	nt	46*
CC[C@]12c3[nH]c4cc(CCC(=O)N(C)C)ccc4c3CCN1C(=O)[C@@H](CC(=O)NCC13CC4CC(CC(C4)C1)C3)C[C@@H]2C(=O)N1CCN(C(=O)c2ccco2)CC1	nt	nt	261%	nt	nt
Cc1cccc(N2CCN(C(=O)Nc3ccc(F)cc3)CC2C)c1 (stereo not given)	nt	19%	nt	nt	nt
O=C(Nc1ccc(Br)cc1)C1Cc2ccccc2O/C1=N\O (stereo not given)	111*	7%	-26%	2%	55*
Cc1ccc2nc(Cl)c3cc(C(=O)N(C)C4CCCCC4)sc3c2c1	nt	0%	nt	nt	nt
CN(C)/C=N/c1ncc(C(=O)c2ccc3ccccc3c2)s1	32	-6%	56%	1%	33*
Cc1ccc(NC(=O)Cn2c(-c3cncs3)nc3ccccc32)cc1Br	nt	4%	nt	nt	nt
Nc1ccccc1C(=O)OCc1ccc([N+](=O)[O-])cc1	76*	2%	-17%	5%	33*
Cc1ccc2sc(-c3ccc(NC(=O)/C=C\C(=O)O)cc3)nc2c1	112*	-9%	-1%	nt	40*
CC(=O)c1cccc(NC(=S)NC(=O)c2cncc(Br)c2)c1	31	?	-29%	19%	20*
CCN(CC)CCN1C(=O)C(=O)/C(=C(/O)c2ccc(S(=O)(=O)N3CCOCC3)cc2)C1c1ccc(C(C)C)cc1 (stereo not given)	23	1%	94%	-3%	-4
Cn1cccc1/C=C1\SC(=S)N(NC(=O)c2ccccc2O)C1=O	6	2%	-44%	-7%	-2
COc1ccc(C2/C(=C(/O)c3ccc(Br)cc3)C(=O)C(=O)N2C)cc1OC (stereo not given)	-7	-7%	-16%	-1%	-1
Cc1cc(C(=O)NC2CCCc3c2cnn3-c2cc(F)cc(F)c2)nn1C (stereo not given)	25*	-1%	-6%	-19%	15
Cc1cccc(C)c1OCc1nc2c3cnn(-c4ccccc4F)c3ncn2n1	nt	13%	nt	nt	nt
SMILES	Shiga inhibitor	AmpC detergent	AmpC inh no detg	NS1 inh	CHX counter
Cc1ccc(-c2noc(C3CCCN(C(=O)C4CCCCC4)C3)n2)o1 (stereo not given)	66	1%	56%	-7%	24*
Cc1cc(SCC(=O)Nc2nsc(-c3ccc(C(C)(C)C)cc3)n2)nc2ccccc12	nt	23%	nt	nt	nt
O=C(NCCc1ccccc1)C(=O)NCC(c1cccnc1)N1CCN(c2ccccc2F)CC1 (stereo not given)	nt	25%	nt	nt	nt
COc1cccc(/C=N/NC(=O)CNC(=O)/C=C\c2ccccc2)c1O	41*	2%	?	-5%	28*
COc1ccc(S(=O)(=O)N(C)C)cc1NC(=O)CCNC(=O)c1ccco1	-3	?	0%	-5%	-10
CCOC(=O)c1c(-c2ccc(Br)cc2)csc1NC(=O)c1ccc(C(C)(C)C)cc1	nt	-6%	nt	nt	nt
C=CCOc1ccc(CNn2c(C)n[nH]c2=S)cc1OC	55*	-12%	-1%	20%	28*
CN(C)S(=O)(=O)N1CCC(Oc2cccc(C(=O)NC3CCOC3)c2)CC1 (stereo not given)	23	5%	2%	6%	15*
COc1ccc2c(c1)CC(C(=O)NCCN1CCN(c3cccc(Cl)c3)CC1)CO2 (stereo not given)	nt	1%	nt	nt	nt
Cc1ccsc1/C=N/N1CCOCC1	13	5%	-16%	9%	2
Cc1ccsc1C(=O)Nc1ccc(O)c(-c2nc3ccccc3s2)c1	45	?	-19%	nt	18*
Cc1ccc2oc(C(=O)NCCC3CCCCO3)c(C)c2c1 (stereo not given)	63*	9%	93%	-38%	26*
Cc1cc(Br)c(NC(=O)CN2CCCC2)c(Br)c1	64*	-13%	-19%	8%	16*
N#C/C(=C\c1ccc(OC(F)F)cc1)C(=O)N1CCCCC1	46*	9%	4%	-46%	27*
O=C(Nc1ccc(Cl)cc1)c1ccc(OCC2CCCO2)cc1 (stereo not given)	95*	3%	-2%	-2%	42*
Cc1nc(-c2ccc(NC(=O)/C=C\C(=O)O)cc2)cs1	50*	-9%	-8%	nt	18*
CN(Cc1nccn1C)C(=O)c1cc(COc2cccc(C(F)(F)F)c2)on1	42*	?	109%	2%	37*
NC(=S)Nc1cnc2ccccc2c1	56*	?	-8%	4%	27*
Cc1cc(C)c(NC(=O)COc2ccccc2C(=O)Nc2ccc3c(c2)oc2ccccc23)c(C)c1	-3	-4%	-12%	-10%	5
Cc1ccccc1C(=O)Nc1cc(-c2ccc(Cl)cc2)nn1-c1ccccc1	nt	7%	nt	nt	nt
COc1ccccc1C(=O)NC(=S)Nc1ccc(NC(=O)c2cccs2)cc1	35	-7%	-11%	24%	-5
CC(C)(C)c1ccc(-c2nc(C=O)c3ccccn23)cc1	56	?	-3%	-102%	39*
Cc1ccccc1OCC(=O)OCC(=O)Nc1cc(S(=O)(=O)N2CCCCC2)ccc1Cl	nt	?	32µM*	nt	nt
O=C(/C=C/c1ccc(Cl)cc1Cl)NCc1ccncc1	58	6%	50%	1%	30*
Cc1ccc(-c2nnc(Nc3ccc(Cl)cc3)c3ccccc23)cc1S(=O)(=O)NCC1CCCO1 (stereo not given)	nt	12%	nt	nt	nt
SMILES	Shiga inhibitor	AmpC detergent	AmpC inh no detg	NS1 inh	CHX counter
COc1ccccc1NC(=O)N1CCCC1	-13	-1%	-22%	7%	9
Fc1ccccc1OCC1CCCN(Cc2nc(CC3CC3)no2)C1 (stereo not given)	-1	7%	83%	-11%	2
O=C(Nc1nc2c(Cl)cccc2s1)c1ccc([N+](=O)[O-])o1	nt	-9%	-28%	-14%	2
C=CCn1c(O)c(N=O)c2ccccc21	-9	-5%	-10%	9%	-2
Cc1ccn2cc(CCNC(=O)COc3ccccc3)nc2c1	-1	-5%	-2%	-1%	-3
CCCn1c(C)cc(C(=O)Cn2nnc3ccccc3c2=O)c1C	82*	-1%	-12%	nt	35*
O=C(NNC(=O)c1ccc[nH]1)Nc1cccc(C(F)(F)F)c1	72*	-6%	-24%	1%	43*
